Compound activity deposited in PubChem by National Center for Advancing Translational Sciences (NCATS).
D1 agonist: Allosteric Agonists of the Human D1 Dopamine Receptor: qHTS | D(1A) dopamine receptor (Homo sapiens), P21728 | HEK293 T-REx D1 cells, calcium flux, agonist mode | activation, % at 2 µM | 360,000 compounds, 1% hits | AID 504660, 2011; also: 0% is about no effect
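Inducible HEK293 T-REx D1 cells, force-coupled to calcium signalling, were plated at 4000 cells/well with tetracycline and held overnight at 30 C. After no-wash calcium dye loading, compound-evoked calcium rise over 180 s flagged agonists.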
D1 PAM: Potentiators of Human D1 Dopamine Receptor: qHTS | D(1A) dopamine receptor (Homo sapiens), P21728 | HEK293 TREx D1 cells, calcium flux, dopamine EC20 potentiation | potentiation, % at 10 µM | 360,000 compounds, 0.036% hits; in the data active = potentiation above about 30%; also: 0% is about no effect
TRHR agonist: qHTS for Small Molecule Agonists and Allosteric Enhancers of Human TRH Receptor: Primary Screen for Agonists | TRHR cells, calcium flux fluo-8, FDSS agonist mode | activation, % at 2 µM | 360,000 compounds, 0.18% hits | Thyrotropin-releasing hormone receptor (Homo sapiens), P34981; also: 0% is about no effect
Target sequence (P34981 whole entry, looked up): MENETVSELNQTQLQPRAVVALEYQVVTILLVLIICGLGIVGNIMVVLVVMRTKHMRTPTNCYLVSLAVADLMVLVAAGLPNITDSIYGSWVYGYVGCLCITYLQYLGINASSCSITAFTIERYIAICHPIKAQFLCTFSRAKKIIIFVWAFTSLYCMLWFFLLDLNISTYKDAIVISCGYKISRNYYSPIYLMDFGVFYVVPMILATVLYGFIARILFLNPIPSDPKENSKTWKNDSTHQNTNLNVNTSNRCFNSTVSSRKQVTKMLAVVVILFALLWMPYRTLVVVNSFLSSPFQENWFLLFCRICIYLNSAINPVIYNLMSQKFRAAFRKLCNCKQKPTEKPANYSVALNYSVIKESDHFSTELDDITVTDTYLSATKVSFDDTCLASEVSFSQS
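Agonist-mode FDSS calcium read (Ex 480/Em 530, 1 s cycles) in 1536-well TRHR cells with fluo-8 dye, after 10-cycle baseline and 23 nL compound addition; TRH at EC20 (10 nM final) added afterwards for the enhancer phase.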
TRHR PAM: qHTS for Small Molecule Agonists and Allosteric Enhancers of Human TRH Receptor: Primary Screen for Enhancers. Thyrotropin-releasing hormone receptor (Homo sapiens), P34981. TRHR cells, fluo-8 calcium fluorescence, EC20 TRH enhancement. enhancement, % at 2 µM. 360,000 compounds, 0.66% hits. AID 493056, 2011; in the data active = enhancement above about 30%; also: 0% is about no effect
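Enhancer read-out: after compound pinning and an initial kinetic agonist-mode read, an EC20 of TRH (10 nM final) was injected and fluo-8 calcium signal (Ex 480/Em 530) followed at 1 s/cycle for 100 cycles in TRHR-expressing cells.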
Glioma ERSR ind: qHTS for Inducers of the Endoplasmic Reticulum Stress Response (ERSR) in Human Glioma: qHTS; U87-MG GRP78 promoter luciferase reporter, 16 h; Potency, µM, for the others: at the top dose activation, actives largely listed as activators; 420,000 compounds, 0.02% hits; AID 602332, 2012; active = well fitted activation curve with a large enough effect; inconclusive = small, poorly fitted or top-dose-only effect; inactive = no such curve, though single readings can be large or run the other way; also: potency is read from the fitted curve at half-maximal effect; series mostly up to about 76 µM; % of control where 0% means no effect; nearly all actives have a fitted effect of over 35% in size
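Stably transfected U87-MG human glioma cells carrying a GRP78-based luminescent sensor were seeded at 1000 cells/well, pin-dosed with compounds and incubated 16 h. Luciferase reagent was then added, and end-point luminescence was read after 10 min at room temperature.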
D1 antag: Antagonist of Human D 1 Dopamine Receptor: qHTS; D(1A) dopamine receptor (Homo sapiens), P21728; HEK293 TREx D1 cells, calcium flux, dopamine EC80; hits give low values; activity change, negative = inhibition, % at 10 µM; 360,000 compounds, 3.2% hits; in the data active = activity change below about -30%; also: % is scaled to controls: 0 for no effect and ±100 for the full control effect
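Antagonism measured as reduced calcium response to an EC80 dopamine addition following 180 s compound pre-read; cells were inducible HEK293 Trex D1 plated overnight at 30 C, read kinetically at 1 cycle/sec.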
Numbers without * were called inactive; ? = inconclusive; . = no result given. The list is not random: actives were taken first. Their share in the collection is about 4%. Rule as the data show it, unless noted: active = activation above about 30%; inactive = the rest.

SMILES	D1 agonist	D1 PAM	TRHR agonist	TRHR PAM	Glioma ERSR ind	D1 antag
CCCCCCCCCOC(=O)CNc1nc(C#N)nc(NCC(=O)OCCCCCCCCC)n1	.	.	.	.	-4%	.
Cc1cccc(C(=O)N2CCN(c3ccc([N+](=O)[O-])c(N4CCOCC4)c3)CC2)c1	2	-11	-2	-16	1%	-45*
O=C(/C=C/c1cccc(F)c1)NC1CCN(Cc2ccccc2)CC1	10	.	0	-5	0%	-45*
O=C(NCc1cccnc1)C(=O)NCC(c1cccnc1)N1CCN(c2ccccc2F)CC1 (stereo not given)	7	-5	-1	0	-5%	1
CCCc1nnc(NC(=O)c2cc3ccccc3o2)s1	1	-3	0	-9	2%	-53*
O=C1C2CC=CCC2C(=O)N1c1ncn[nH]1 (stereo not given)	3	-1	-1	2	-4%	0
COc1ccccc1Nc1c2c(nc3ccccc13)CCC2	6	-19	0	2	3%	-38*
COc1cc(=O)n2c(c1C(=O)NC(C)c1ccco1)CCN(C(=O)c1[nH]c(C)cc1C)CC2 (stereo not given)	.	.	.	.	-4%	.
CCc1ccc(S(=O)(=O)c2c[nH]c3cc(OC)c(OC)cc3c2=O)cc1	-1	-4	0	5	-2%	-43*
CSc1c(C#N)c(N)nc2sc(C(=O)c3ccccc3)c(N)c12	37*	0	9	3	5%	-11
CCOC(=O)c1c(-c2ccc(C)cc2)csc1NC(=O)/C(C#N)=C/c1ccc(O)c(OC)c1	111*	5	16	-3	-1%	2
CCCc1cc(=O)[nH]c(SCC(=O)Nc2cc(C)on2)n1	4	-8	-1	3	0%	5
CC(C)C(=O)NC(=S)Nc1ccc(S(=O)(=O)N(C)Cc2ccccc2)cc1	2	-11	-1	6	-4%	-35*
O=C(CN1C(=O)C2CCCCC2C1=O)Nc1ccc(OC(F)F)c(Cl)c1 (stereo not given)	1	-2	1	6	-3%	-32*
CCCNC(=O)C1CCC(Cn2c(=O)c3sccc3n(Cc3cccc(OC)c3)c2=O)CC1 (stereo not given)	2	-7	0	53*	-1%	-3
COC(=O)[C@@]12CCCN1[C@H](c1ccc(-c3ccc(F)cc3)cc1)[C@H]1C(=O)N(C)C(=O)[C@H]12	3	-2	-1	-3	1%	-44*
Cc1cccc(C(=O)NNC(=O)c2ccc(Br)cc2)c1	2	1	0	5	0%	-5
C#Cc1ccc(CN2CCC(C(=O)Nc3ccc(Oc4ccccc4)nc3)CC2)cc1	41*	-5	3	3	-7%	-12
COCCNc1ccc(N2C(=O)CCCC2=O)cc1[N+](=O)[O-]	1	-3	0	-4	-2%	-47*
O=c1c(-c2ccc(Cl)cc2)nc2cnc(N3CCOCC3)nc2n1C[C@H]1CCCO1	.	.	.	.	-4%	.
Cc1ccc([N+](=O)[O-])cc1NC(=O)Nc1ccc(S(N)(=O)=O)cc1	7	-18	1	9	?	-79*
COc1ccccc1CNCc1cc(Br)ccc1OC	37*	-3	2	-6	-6%	-1
O=C(O)C(SC(C(=O)O)c1ccccc1)c1ccccc1 (stereo not given)	.	.	.	.	-3%	.
Cn1cc(CN2CCC(C(=O)Nc3cccc(-c4cscn4)c3)CC2)cn1	0	-8	0	-2	3%	-49*
CCOc1cccc2sc(N(CCCN(C)C)C(=O)Cc3ccccc3)nc12	37*	1	7	1	-3%	-1
SMILES	D1 agonist	D1 PAM	TRHR agonist	TRHR PAM	Glioma ERSR ind	D1 antag
Cc1nc2ccccc2n1C1CCN(CC(=O)Nc2ccccc2Br)CC1	52*	-5	11	-3	0%	-14
C=CCN1C(=O)/C(=C/c2ccc(N(C)C)cc2)S/C1=N\c1nnc(CC)s1	167*	2	53*	7	.	-27
COCCn1c(SCC(=O)NCCCN2CCCC2=O)nc2sc3c(c2c1=O)CCCC3	.	.	.	.	-3%	.
CCCc1nc2ccccc2c(C(=O)O)c1CC	1	15	0	12	-3%	16
COc1cccc(NC(=O)CN(C)C(=O)CNC(=O)c2ccccc2F)c1	1	-1	1	-3	-4%	-33*
CCOc1ccc2nc(NC(=O)C3CCCN(S(=O)(=O)c4cccs4)C3)sc2c1 (stereo not given)	6	-3	1	14	3%	4
CCN1CCN(c2ccc(S(=O)(=O)N3CCCCC3)cc2NC(=O)Cc2ccccc2)CC1	2	8	0	-6	-3%	4
Cc1nnc(C)n1/N=C/c1c(O)ccc2ccccc12	2	-1	1	3	-7%	-7
O=C(Cn1cnc2nc3c(cc2c1=O)CCCC3)Nc1ccc(F)cc1Cl	0	6	0	3	-4%	7
O=C(Cn1ncc(Cl)c(Cl)c1=O)NCC1CCCCC1	0	-1	0	3	-13%	8
COC(=O)C1=NN(C(=O)c2ccc(C)cc2)C(O)(c2ccc(Cl)cc2)C1 (stereo not given)	57*	-7	6	4	-3%	-3
O=C(NC1CCCCCC1)C1CCN(S(=O)(=O)c2ccc(F)cc2)CC1	2	4	0	-3	-2%	-4
CCC(=O)Nc1cccc(NC(=S)NC(=O)c2ccc(C)cc2)c1	2	-4	0	2	2%	-2
C=CCN(c1ccccc1Cl)S(=O)(=O)c1cccc(C(=O)NCCc2ccc(OC)cc2)c1	3	-8	1	1	-6%	-32*
C=CCSc1nnc(C2CCCN(Cc3ccccc3O)C2)n1C (stereo not given)	.	.	.	.	-2%	.
CC[C@]12c3[nH]c4cc(-c5ccco5)ccc4c3CCN1C(=O)[C@@H](CC(=O)NCCCOC)C[C@@H]2C(=O)N1CCN(C(=O)c2ccco2)CC1	.	.	.	.	-2%	.
COc1ccc(C2CC(c3ccccc3)Oc3cc(C)c(Cl)c(C)c32)cc1 (stereo not given)	.	.	.	.	-4%	.
CCCCn1c(C)cc2c(c1=O)C1O[C@](CCCC)(Cc3cc(C#N)ccc31)O2	0	-2	0	0	.	-5
O=C(COC(=O)Cc1c[nH]c2ccccc12)Nc1ccc(Cl)cc1	.	.	.	.	-3%	.
CO[C@]1(NC(=O)Cc2cccs2)C(=O)N2C(C(=O)O)=CC(COC(N)=O)S[C@H]21 (stereo not given in full)	.	.	.	.	-3%	.
